Molecules are shown by their SMILES. Values joined by “and” are separate entries in the source; they are usually repeats but may differ in a detail not shown here. Equal entries are not always repeated. Results filed as inconclusive are left out. Active and inactive are the calls of the source. Calls come from the whole dose curve; as a rule, active = well fitted curve in the direction sought with a large enough effect; inconclusive = small, poorly fitted or top-dose-only effect, or another doubt; inactive = no such curve, though single readings can be large; an effect the other way counts as inactive or inconclusive.

Assay [1] in a line: Primary qHTS for inhibitors of nuclear receptor binding SET domain protein 2 (NSD2) in an isogenic RCH-ACV NSD2 p.E1099K mutant (9B) (AID 1645876). As to conditions: RCH-ACV NSD2 E1099K (9B) viability, CellTiter-Glo, 72 h; series mostly up to 44.9 µM. (qHTS replaces the single test concentration by a dilution series.)
The nature of assay [2]: Primary qHTS for inhibitors of nuclear receptor binding SET domain protein 2 (NSD2) in an RCH-ACV wild type WT cells (2C) (AID 1645877). The settings on record: RCH-ACV (leukaemia line) NSD2 WT (2C) viability, CellTiter-Glo, 72 h; series mostly up to 44.9 µM.
Note: nearly all actives have a fitted effect of over 70% in size.
Potency is the fitted concentration of half-maximal effect.

Regarding `CC#CCn1c(N2CCC[C@@H](N)C2)nc2c1c(=O)n(Cc1nc(C)c3ccccc3n1)c(=O)n2C`, the Potency result in assay [1] and in assay [2] was “inactive” throughout. As to `COc1ccc(-n2c(C)c([N+](=O)[O-])c3ccc(O)cc32)cc1`, the Potency entry in assay [1] and in assay [2] was “inactive” throughout. On to `NC(=O)c1cnc(-c2ccc(C3(N)CCC3)cc2)c(-c2ccccc2)c1`, for which the Potency in assay [1] was 2.95 µM (active) and 459 nM (active); in assay [2], 11.8 µM (active) and 916 nM (active). On to `CC(C)(C(=O)NCC(F)(F)C(F)(F)F)C(=O)N[C@@H]1C(=O)Nc2ccccc2-c2ccccc21`, for which the Potency result in assay [2] was “inactive”.

Source of the values: PubChem BioAssay (NCATS).
